Experimental data as given in PubChem BioAssay (NCI).
The panel holds about 79,000 compounds, 15% with a hit somewhere; the sample as a whole holds those more often. Active and inactive are the calls of the source. Rule as the data show it: active = growth inhibition above about 70%; inactive = the rest.

Assays:
[1] = NCI Yeast Anticancer Drug Screen. Data for the rad52 strain (AID 147);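 also: 0% = growth of vehicle-treated control cultures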; conditions: S. cerevisiae rad52 mutant growth inhibition, active compounds read high
Method in brief: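 Inhibition of yeast growth, referenced to vehicle controls, was the measured output for a strain with defective DNA damage repair.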

[2] = NCI Yeast Anticancer Drug Screen. Data for the wt1 strain (AID 149);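 also: 0% = growth of vehicle-treated wt1 cultures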; conditions: S. cerevisiae wt1 strain (SPY 50644) growth inhibition, active compounds read high
Method in brief: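 Vehicle-normalised growth inhibition; strain wt1; compound exposure.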

[3] = NCI Yeast Anticancer Drug Screen. Data for the rad50EPP+ strain (AID 151);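 also: 0% = growth of vehicle-treated control cultures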; conditions: S. cerevisiae rad50 mutant strain, active compounds read high
Method in brief: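 Genetically defined yeast (rad50EPP+, DNA damage repair alteration) is grown with compound, and inhibition of growth is expressed relative to vehicle-treated controls.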

[4] = NCI Yeast Anticancer Drug Screen. Data for the mgt1 strain (AID 153); conditions: S. cerevisiae mgt1 mutant growth inhibition, active compounds read high
Method in brief: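 In the mgt1 strain, test compounds were added and growth inhibition was determined relative to vehicle-treated controls.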

[5] = NCI Yeast Anticancer Drug Screen. Data for the rad50 strain (AID 155);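 also: 0% = growth of vehicle-only cultures of the same strain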; conditions: S. cerevisiae rad50 strain growth inhibition, active compounds read high
Method in brief: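 A DNA repair-deficient yeast mutant serves as the test organism; compound-induced growth inhibition is calculated against vehicle-treated cells.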

[6] = NCI Yeast Anticancer Drug Screen. Data for the mec2-1 strain (AID 157); conditions: S. cerevisiae mec2-1 strain, active compounds read high
Method in brief: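 Each compound was tested on mec2-1 yeast, a strain altered in DNA damage repair or cell cycle control. Growth inhibition is reported relative to vehicle.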

[7] = NCI Yeast Anticancer Drug Screen. Data for the rad14 strain (AID 159);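 also: 0% = growth of vehicle-treated control cultures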; conditions: S. cerevisiae rad14 strain growth inhibition, active compounds read high
Method in brief: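 Vehicle-treated cultures served as the baseline for growth inhibition of a DNA repair-mutant yeast strain exposed to each compound.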

[8] = NCI Yeast Anticancer Drug Screen. Data for the sgs1 mgt1 strain (AID 161);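 also: 0% = growth of cultures given vehicle only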; conditions: S. cerevisiae sgs1 mgt1 strain, active compounds read high
Method in brief: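 Mutant yeast exposed to compound; growth scored against vehicle-only wells.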

[9] = NCI Yeast Anticancer Drug Screen. Data for the CLN2oe strain (AID 163);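 also: 0% = growth of vehicle-only control cultures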; conditions: S. cerevisiae CLN2oe strain, active compounds read high
Method in brief: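 First, the altered yeast strain was treated with each compound; second, its growth was measured; finally, inhibition was derived by comparison with vehicle controls.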

[10] = NCI Yeast Anticancer Drug Screen. Data for the cln2 rad14 strain (AID 165);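 also: 0% = growth equal to vehicle treated cultures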; conditions: S. cerevisiae cln2 rad14 strain, active compounds read high
Method in brief: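 Test compounds were added to cln2 rad14 yeast cultures; inhibition of growth was then determined by comparison with vehicle treatment.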

[11] = NCI Yeast Anticancer Drug Screen. Data for the bub3 strain (AID 167); conditions: S. cerevisiae bub3 mutant strain, active compounds read high
Method in brief: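 Inhibition values come from growth of compound-treated mutant yeast normalised to vehicle-treated controls.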

[12] = NCI Yeast Anticancer Drug Screen. Data for the wt2 strain (AID 169);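 also: 0% = growth of vehicle-treated yeast cultures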; conditions: S. cerevisiae wt2 strain growth inhibition, active compounds read high
Method in brief: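 The panel's yeast strains carry defined changes in DNA repair or cell cycle genes. Each strain is grown with compound, and growth loss is scored relative to vehicle.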

[13] = NCI Yeast Anticancer Drug Screen. Data for the mlh1 strain (AID 171);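 also: 0% = growth of vehicle-treated control cultures of the same strain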; conditions: S. cerevisiae mlh1 strain growth inhibition, active compounds read high
Method in brief: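 Inhibition values reflect reduced yeast growth in the presence of compound, referenced to vehicle controls, using a strain chosen for its alteration in DNA repair or cell cycle control.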

[14] = NCI Yeast Anticancer Drug Screen. Data for the mlh1 rad18 strain (AID 175); conditions: S. cerevisiae mlh1 rad18 strain growth inhibition, active compounds read high
Method in brief: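 Inhibition values reflect reduced growth of mutant yeast versus vehicle-treated controls following compound exposure; the mutations affect DNA damage repair.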

[15] = NCI Yeast Anticancer Drug Screen. Data for the rad18 strain (AID 177); conditions: S. cerevisiae rad18 mutant growth inhibition, active compounds read high
Method in brief: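 Steps: expose repair-mutant yeast to compound; measure growth; express as inhibition relative to vehicle control.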

[16] = at 5.0 µM (retest, dose inferred, filed as 0.5)
[17] = at 50.0 µM (retest, dose inferred, filed as 5.0)

Measured: growth inhibition

Nc1ccc2c(c1)C(=O)c1cccc(N)c1C2=O
inactive: [1]; at 1.2 µM 6% | [1]; at 3.7 µM 38% | [2]; at 1.2 µM -1% | [2]; at 3.7 µM 6% | [2]; at 11.0 µM 24% | [2]; at 33.0 µM 49% | [2]; at 100.0 µM 61% | [3]; at 1.2 µM 9% | [3]; at 3.7 µM 50% | [4]; at 1.2 µM -1% | [4]; at 3.7 µM 4% | [4]; at 11.0 µM 21% | [4]; at 33.0 µM 63% | [5]; at 1.2 µM 10% | [5]; at 3.7 µM 45% | [5]; [16] 51% | [6]; at 1.2 µM 4% | [6]; at 3.7 µM 16% | [6]; [16] 17% | [6]; at 11.0 µM 38% | [6]; at 33.0 µM 64% | [6]; [17] 68% | [6]; at 50.0 µM 53.9% | [7]; at 1.2 µM 5% | [7]; at 3.7 µM 11% | [7]; at 11.0 µM 29% | [7]; at 33.0 µM 57% | [8]; [16] -9% | [8]; [17] 66% | [8]; at 50.0 µM 42.9% | [9]; at 1.2 µM -2% | [9]; at 3.7 µM 3% | [9]; at 11.0 µM 19% | [9]; at 33.0 µM 37% | [9]; at 100.0 µM 48% | [10]; [16] 8% | [10]; at 50.0 µM 54.6% | [11]; at 1.2 µM -1% | [11]; at 3.7 µM 2% | [11]; [16] 6% | [11]; at 11.0 µM 25% | [11]; at 50.0 µM 57.1% | [12]; at 1.2 µM -2% | [12]; at 3.7 µM 11% | [12]; at 11.0 µM 19% | [12]; at 33.0 µM 56% | [13]; at 1.2 µM 0% | [13]; at 3.7 µM 7% | [13]; at 11.0 µM 32% | [14]; [16] 18% | [15]; at 1.2 µM 5% | [15]; at 3.7 µM 39%
active: [1]; at 11.0 µM 89% | [1]; at 33.0 µM 93% | [1]; at 100.0 µM 92% | [3]; at 11.0 µM 92% | [3]; at 33.0 µM 97% | [3]; at 100.0 µM 92% | [4]; at 100.0 µM 81% | [5]; at 11.0 µM 92% | [5]; at 33.0 µM 95% | [5]; [17] 93% | [5]; at 50.0 µM 89.8% | [5]; at 100.0 µM 93% | [6]; at 100.0 µM 82% | [7]; at 100.0 µM 88% | [10]; [17] 77% | [11]; at 33.0 µM 72% | [11]; [17] 89% | [11]; at 100.0 µM 87% | [12]; at 100.0 µM 72% | [13]; at 33.0 µM 74% | [13]; at 100.0 µM 85% | [14]; [17] 93% | [14]; at 50.0 µM 72.5% | [15]; at 11.0 µM 91% | [15]; at 33.0 µM 97% | [15]; at 100.0 µM 93%
